# Tau ThT inhib: inhibitors of human tau fibril formation, thioflavin T binding; recombinant tau K18 P301L, heparin-induced fibrillization, ThT fluorescence; Potency, µM (titrated, usually from 57.4 µM), for inactives: at the highest dose activity, negative = inhibition, hits mostly inhibitors; 270,000 tested, 2.1% active; note: % is set by controls: 0 for no effect and ±100 for the full control effect; nearly all actives have a fitted effect of over 55% in size
# Target sequence (P10636 561-689 P618L limits assumed): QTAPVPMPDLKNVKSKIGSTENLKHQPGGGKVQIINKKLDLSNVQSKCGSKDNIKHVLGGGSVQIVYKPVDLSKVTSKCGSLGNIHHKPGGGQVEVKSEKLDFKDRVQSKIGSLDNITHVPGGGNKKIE
#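 In this qHTS, human K18 P301L tau is incubated with compound and heparin for 6 hr at 37 C, and Thioflavin T fluorescence then reports fibril load.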
# HTT aggregate: mutant huntingtin aggregation inhibition. Potency, µM (top dose mostly 46.1 µM), without a hit: at the top dose activity change, negative = inhibition, usual class: inhibitors. PC12 HttQ103-GFP aggregates, Acumen cytometry, 40 h. AID 1688. 220,000 tested, 1.1% active; note: % is set by controls: 0 for no effect and ±100 for the full control effect; nearly all actives have a fitted effect of over 60% in size
#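 Quantitative HTS on tebufenozide-induced (100 nM) PC12 cells stably expressing polyQ103 Huntingtin exon 1–GFP. Reduction of bright GFP aggregates, detected by laser scanning cytometry after lysis, identified actives across the titration.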
# Tau FP inhib: blocks human tau fibril formation measured by polarization; K18 P301L tau heparin fibrillization, Alexa594 FP, 6 h; 280,000 tested, 0.39% active; Potency, µM (top dose mostly 57.7 µM), for the others: at the highest dose activity, negative = inhibition, hits mostly inhibitors; AID 1468; note: % is set by controls: 0 for no effect and ±100 for the full control effect; nearly all actives have a fitted effect of over 55% in size
#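 Human K18 P301L fragment (15 uM unlabeled plus 0.24 uM Alexa 594-labeled) in 100 mM sodium acetate pH 7 with compound, aggregation induced by 20 uM heparin for 6 hr at 37 C. ThT (30 uM) added for 1 hr, then Alexa 594 FP read.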
# HTT cytoprotect: cytoprotection in Huntington HTT-Q103 PC12 cell model. PC12 HTT-Q103 induced, cytoprotection, ATP luminescence, 40 h. Potency, µM (doses to about 56.4 µM), without a hit: cytoprotection (ATP increase), actives largely listed as activators. 230,000 tested, 0.14% active. AID 1471; note: % of control where 0% means no effect; nearly all actives have a fitted effect of over 45% in size
#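 PC12 cells stably carrying ecdysone-inducible Htt exon 1 (Q103)–GFP were induced with 100 nM tebufenozide (final) alongside library compounds in a dose series. Cytoprotection was scored as retained ATP by ATPlite luminescence.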
# Tau fluor counter: counter-screen for tau fibril formation inhibitors; Potency, µM (highest dose often 57.7 µM), without a hit: at the top dose activity change, negative = decrease; 280,000 tested, 0.93% active; tau K18 P301L Alexa594 fluorescence, heparin fibrillization; note: % is set by controls: 0 for no effect and ±100 for the full control effect; nearly all actives have a fitted effect of over 55% in size
#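 Human tau K18 P301L (15 uM unlabeled, 0.24 uM Alexa 594-labeled) in 100 mM sodium acetate pH 7 with 20 uM heparin, 6 hr at 37 C. ThT 30 uM added, 1 hr ambient; Alexa 594 FP and total fluorescence read at 555/632 nm.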
# An asterisk follows results filed as active; ? = inconclusive; . = not tested or not shown; [ ] = dose if it differs, or a comment. Sampled rows, rich in hits. Any-hit rate of the full collection: about 3.7%. Calls come from the whole dose curve; as a rule, active = well fitted curve in the direction sought with a large enough effect; inconclusive = small, poorly fitted or top-dose-only effect, or another doubt; inactive = no such curve, though single readings can be large; an effect the other way counts as inactive or inconclusive. Potency is the fitted concentration of half-maximal effect.
SMILES,Tau ThT inhib,HTT aggregate,Tau FP inhib,HTT cytoprotect,Tau fluor counter
C=CC1=C2C=C(C3CC3)N(Cc3ccc4c(c3)OCO4)C=C2C(=O)C(C)(OC(=O)c2ccco2)C1=O (stereo unspecified),?,.,-1.5%[11.6 µM],-25.6%[10 µM],-14.5%[11.6 µM]
COc1cc(NC(=O)N2CCC3(CC2)Nc2cc(F)ccc2-n2cccc23)cc(OC)c1OC,-11.4%,.,?,.,12.6µM*[quencher]
Nc1nc(Nc2ccccc2)nc2c1ncn2[C@@H]1O[C@@H](CO)[C@H](O)[C@@H]1O,.,.,.,-10.1%[1.9 µM],.
N#Cc1c(N(CCO)CCO)nc(N)c2c(N)nc3c(c12)CC(=O)N3Cc1cccs1,15.8µM*,0.0%[9.22 µM],?,27.4%[10 µM],?
CC(=O)OC[C@@H]1O[C@@H](Oc2cc(OC(C)=O)c3c(=O)cc(-c4ccc(OC(C)=O)c(OC(C)=O)c4)oc3c2)[C@H](OC(C)=O)[C@H](OC(C)=O)[C@@H]1OC(C)=O,.,.,.,-2.1%,.
c1ccc(Nc2ncnc3sc4c(c23)CCC4)cc1,2.7%,-16.4%,2.2%,-29.1%,-2.3%
C=CCn1c(O)c(/C=C2\C=NN=C2c2ccccc2)sc1=S,?,-11.4%[9.22 µM],?,16.5%[10 µM],?
c1ccc(C2Oc3ccccc3C3CC(c4cccs4)=NN32)cc1 (stereo unspecified),?,-1.3%,-14.3%,16.9%[10 µM],-21.5%
CCCCN(CC)C(=O)CSc1nc2n[nH]c(C)c2c(=N)n1-c1ccc(CC)cc1,?,.,14.9%,.,-16.5%
CC1CCN(S(=O)(=O)c2ccc3c(c2)C(=NO)c2cc(S(=O)(=O)N4CCC(C)CC4)ccc2-3)CC1,2.2%,3.16µM*,?,-92.5%,-6.4%
CCCC1O[C@@H]2C[C@H]3[C@@H]4CCC5=CC(=O)C=C[C@]5(C)C4[C@@H](O)C[C@]3(C)[C@]2(C(=O)CO)O1 (stereo partly specified),-2.5%,.,-6.4%,.,-4.2%
O=Cc1ccc(-c2nc3ccccc3s2)o1,?,.,-8.8%,.,-2.3%
Cc1cc(O)c(C(C)C)cc1NC(=O)Nc1cccc2ccccc12,?,-10.7%[9.22 µM],18.4%,4.5%[10 µM],25.1µM*[quencher]
Cc1ccc(N2C(=O)c3ccccc3C2=O)cc1,.,-14.5%[9.22 µM],-0.5%,21.5%[10 µM],1.9%
CC(=O)Oc1cc2oc(=O)c3c(c2cc1Cl)CCC3,14.1µM*,-1.4%,17.8µM*,-9.4%[10 µM],?
CCOC(=O)c1c(NS(=O)(=O)c2cccc(OC)c2)sc2c1CCC2,?,-6.4%,-10.4%,14.1µM*,-24.7%
COc1cc(Br)cc(CNc2ccc(F)c([N+](=O)[O-])c2)c1O,15.8µM*,-8.2%,-1.3%,-38.2%,25.1µM*[quencher]
Nc1nc2ncc(C(=O)c3cc(Cl)cc(Cl)c3O)cc2s1,?,14.5%[9.22 µM],6.6%,-5.9%[10 µM],-25.1%
COc1cc(OC)cc([C@H](CNc2ncnc3c2ncn3[C@@H]2O[C@@H](CO)[C@H](O)[C@@H]2O)c2ccccc2C)c1,.,.,.,23.2%[1.9 µM],.
COc1ccc(N/C=C\C(=O)c2ccc3c(c2)OCO3)cc1OC,2.82µM*,28.1%,0.6%,.,?
CCN1/C(=C/C=C/c2sc3ccccc3[n+]2CC)Sc2ccccc21,.,2µM*,.,-97.1%,.
CCOC(=O)c1ccc(NC(=O)c2cn(-c3ccccc3)nc2-c2ccc(C)cc2)cc1,-13.2%,.,8.91µM*,.,?
CCCCCCOc1ccc(C(=N)N(CCCC)CCCC)c2ccccc12,.,?,.,-98.7%,.
C/C(=N\NC(=O)c1ccccc1F)c1ccc2c(c1)Nc1ccccc1S2,2µM*,17.1%,?,-16.0%[10 µM],3.55µM*[quencher]
S=c1nc(-c2nc(=S)[nH]c3c2CCCCCCCCCC3)c2c([nH]1)CCCCCCCCCC2,.,.,.,9.1%[10 µM],.
SMILES,Tau ThT inhib,HTT aggregate,Tau FP inhib,HTT cytoprotect,Tau fluor counter
Oc1ccccc1Nc1nc(NCc2ccco2)c2ccccc2n1,?,-6.0%[9.22 µM],-10.0%,5.9%[10 µM],17.8µM*[quencher]
C=CCc1cccc(/C=N/NC(=O)CNc2cccc3ccccc23)c1O,2.4%,24.7%,3.6%,-13.3%[10 µM],-4.6%
CCOc1ccc2c(c1)n([O-])c1c([n+]2=O)CCCC1,20µM*,?,?,-31.3%,-22.1%
CCOC(=O)/C(=C/C=C1\Sc2cc(C)c(C)cc2N1CC)C(C)=O,10µM*,-35.3%[9.22 µM],7.9%,-16.6%[10 µM],-28.2%
C[C@@H](CSC(=N)N)C(N)=O,.,.,.,-16.7%[10 µM],.
Cc1nn(-c2ccccc2)c(N2CCCC2)c1/C=N/NC(=O)c1cc2ccccc2cc1O,0.4%,-7.1%,6.6%,-16.5%[10 µM],-3.6%
Cc1ccc(CNC(=O)CN2C(=O)CSc3ccc(S(=O)(=O)N4CCCC4)cc32)cc1,-10.8%,.,-4.5%,.,-25.1%
CC(C)=NO[C@@H](C)c1cc(-c2c(C)cc(C)cc2C)no1,-7.5%[11.5 µM],.,-0.9%[11.6 µM],0.8%[10 µM],-3.9%[11.6 µM]
CCOc1cccc2oc(-c3ccccc3Cl)cc(=O)c12,-7.3%[81.4 µM],.,-8.1%[81.3 µM],-29.6%,-10.7%[81.3 µM]
CC(=O)OCOC(c1ccc2ccccc2c1)P(=O)(OCOC(C)=O)OCOC(C)=O (stereo unspecified),-1.6%,.,-4.4%,14.1%,-4.3%
COc1ccc(NS(=O)(=O)c2ccc(N3CCCC3)c(NC(=S)Nc3cccc(S(=O)(=O)N(C)C)c3)c2)cc1,25.1µM*,-15.8%,?,10.0%[10 µM],?
Cc1ccccc1NN=Nc1nc2c([nH]1)c(=O)n(C)c(=O)n2C,?,-9.3%,-9.7%,-14.7%[10 µM],-8.4%
Cc1cccc(NC(=O)CSc2nnc(-c3ccccc3C)o2)c1,1.3%,0.0028µM*,?,.,-22.3%
COCOc1cc(OC)ccc1C(=O)/C=C/c1cccc(C(F)(F)F)c1,-8.3%,.,3.9%,-8.9%,-4.2%
Cc1ccc(C)c(NC(=O)CN2CCSc3ccc(S(=O)(=O)N4CCCC4)cc32)c1,-14.7%,.,7.9%,.,?
CN(Cc1ccccc1)C(=O)c1cccc(NC(=O)c2nsc3ccccc23)c1,-13.6%,.,-3.1%,.,-22.2%
O=S(=O)(Nc1ccc(O)c(Sc2nc3ccccc3s2)c1)c1cc(Cl)ccc1Cl,?,.,?,.,10µM*[quencher]
CC(=O)Nc1ccc(NC(=O)/C=C/c2ccccc2)cc1,-11.9%,-1.3%,2.9%,-19.6%,-7.8%
O=C(CSc1nc(-c2cccc(F)c2)[nH]c1-c1ccccc1)Nc1ccc2c(c1)OCCO2,?,.,?,.,11.2µM*[quencher]
CCCCNC(=O)CSc1nnc(C)c2c(C)n(-c3ccccc3)nc12,-9.3%,.,-3.3%,.,-1.9%
CS(=O)(=O)Nc1ccccc1C(=O)Nc1cccc(Cl)c1,-0.9%,11.2µM*,9.3%,5.4%[10 µM],-16.3%
COc1ccc(N2C(=O)C(CC(=O)Nc3ccc(Cl)cc3)N(Cc3ccc4c(c3)OCO4)C2=O)cc1 (stereo unspecified),6.4%,.,?,.,?
N#CC(C#N)=NNc1ccc(S(=O)(=O)N2CCCCC2)cc1,15.8µM*,20µM*,7.6%,0.5%[10 µM],?
Cc1ccsc1/C=N/Nc1nc2ccccc2[nH]1,?,-8.5%,0.6%,25.1%[1.9 µM],?
Cc1ccc(OCC(=O)N2CCN(C(=O)c3ccncc3)CC2)cc1,-8.7%,0.0282µM*,6.2%,.,-7.8%
